{"source": "PubChem BioAssay AID430", "about": "(Sanford-Burnham Center for Chemical Genomics, 2006)", "note": "Hit rate of the full screen: of about 63,000 compounds, about 1,100 (1.7%) were called active. Many of the other results were omitted from the sample, so actives are more common in it than they were. Entries with a potency or affinity are not part of this list. Values without a mark were called inactive. Rule as the data show it: active = cytotoxicity above about 50%; inactive = the rest."}
{"experiment": "HPDE-C7 pancreatic duct cell viability loss – fluorescence, HTS (AID 430);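 also: cells exposed to compound for 48 hours before viability readout; 0% = vehicle and 100% = reference cytotoxic drug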", "conditions": "HPDE-C7 pancreatic duct cells viability, at 10 µM, hits give high values"}
{"smiles": "Nc1nonc1C(=O)NCCNC(=O)c1ccccc1F", "cytotoxicity": "-4.8%"}
{"smiles": "Cc1cccc(N2CCN(c3nnnn3-c3ccccc3)CC2C)c1", "note": "(stereo not drawn)", "cytotoxicity": "0.6%"}
{"smiles": "COc1cc(NS(=O)(=O)c2cc(C)ccc2OC)c(OC)cc1Cl", "cytotoxicity": "-0.5%"}
{"smiles": "CC1CN(c2nc3ccccn3c(=O)c2/C=C(\\C#N)S(=O)(=O)c2ccccc2)CC(C)O1", "note": "(stereo not drawn)", "cytotoxicity": "-12.3%"}
{"smiles": "CC(C)n1c(Nn2cnnc2)nc2ccccc21", "cytotoxicity": "3.1%"}
{"smiles": "CC1=C(C(=O)OCC2CCCO2)C(c2cccc(O)c2)NC(=O)N1", "note": "(stereo not drawn)", "cytotoxicity": "-6.4%"}
{"smiles": "c1ccc(Nc2ncnc3c2oc2ccccc23)cc1", "cytotoxicity": "-9.3%"}
{"smiles": "O=C(NC1CCCCC1)NC1CCN(S(=O)(=O)c2ccc3c(c2)OCCO3)CC1", "cytotoxicity": "-1.5%"}
{"smiles": "COc1cc(C2Nc3cccc4cccc(c34)N2)cc(OC)c1OC(C)=O", "cytotoxicity": "72.1% (active)"}
{"smiles": "Cc1c(C(=O)Nc2ccccc2Cl)oc2ccc(S(=O)(=O)N3CCC4(CC3)OCCO4)cc12", "cytotoxicity": "22.3%"}
{"smiles": "c1ccc(Nc2ccccc2Nc2ccccn2)nc1", "cytotoxicity": "-35.9%"}
{"smiles": "Cc1cc(C)nc(-n2nc(C)cc2NC(=O)CN2CCC(C)CC2)n1", "cytotoxicity": "0.1%"}
{"smiles": "CCCCOc1ccc(C(=O)NC)cc1", "cytotoxicity": "-5.6%"}
{"smiles": "CC1CCCN(C(=O)CSc2nnc(-c3cccnc3)n2C2CCCCC2)C1", "note": "(stereo not drawn)", "cytotoxicity": "-23.2%"}
{"smiles": "CCOC(=O)c1c(C)[nH]c(C(=O)OC/C(O)=C(\\C#N)c2nc3ccccc3[nH]2)c1C", "cytotoxicity": "89.8% (active)"}
{"smiles": "CN1CCN(C(=O)c2ccc3ccccc3c2)CC1", "cytotoxicity": "-15.3%"}
{"smiles": "O=C(Nc1ccc2oc(-c3ccccc3F)nc2c1)c1ccc2c(c1)OCCO2", "cytotoxicity": "46.2%"}
{"smiles": "CCCCNS(=O)(=O)c1ccc2nc(SCC(=O)c3ccc(C#N)cc3)[nH]c2c1", "cytotoxicity": "5.7%"}
{"smiles": "CCn1cc(C(=O)N2CCCC2)c(=O)c2cc(S(=O)(=O)N3CCOCC3)ccc21", "cytotoxicity": "-4.3%"}
{"smiles": "CCc1ccc(NC(=O)CSC2=C(C#N)C(c3ccco3)C3=C(CCCC3=O)N2)cc1", "note": "(stereo not drawn)", "cytotoxicity": "-0.7%"}
{"smiles": "OC1(Cc2ccn[nH]2)CCCCC1", "cytotoxicity": "17.9%"}
{"smiles": "CCOc1ccccc1C1NC(=O)NC(C)=C1C(=O)OC1CCCCC1", "note": "(stereo not drawn)", "cytotoxicity": "1.9%"}
{"smiles": "CCOc1nc(-c2ccccc2)ccc1-c1noc(-c2cccnc2)n1", "cytotoxicity": "-30.6%"}
{"smiles": "CCN(CC)C(=O)CSc1nnc(-c2ccccc2)n1N", "cytotoxicity": "-1.9%"}
{"smiles": "COc1cccc2sc(N(C)c3ccccc3)nc12", "cytotoxicity": "-14%"}
{"smiles": "Cc1c(C(=O)Nc2cccc(Cl)c2)oc2ccc(S(=O)(=O)N3CCC4(CC3)OCCO4)cc12", "cytotoxicity": "55.3% (active)"}
{"smiles": "COc1ccc(NC(=O)Cn2cnc3c(cnn3-c3ccc(C)c(C)c3)c2=O)c(OC)c1", "cytotoxicity": "-1.2%"}
{"smiles": "CCN(Cc1cc2cc(C)ccc2[nH]c1=O)C(=O)c1cccc(OC)c1", "cytotoxicity": "0.1%"}
{"smiles": "CC1(C)CC(=O)C(C(C2=C(O)CC(C)(C)CC2=O)c2cccc(O)c2)C(=O)C1", "note": "(stereo not drawn)", "cytotoxicity": "10.5%"}
{"smiles": "O=C(O)C1CC(=O)N(Cc2ccccc2)C1", "note": "(stereo not drawn)", "cytotoxicity": "-5.6%"}
{"smiles": "COc1ccc(CCn2c(N)c(C(=O)NCc3ccco3)c3nc4ccccc4nc32)cc1OC", "cytotoxicity": "32.4%"}
{"smiles": "Cc1cccc(C)c1-n1nnnc1S(=O)(=O)Cc1ccccc1Cl", "cytotoxicity": "1%"}
{"smiles": "Cc1ccc(C)c(Cn2c(=O)n(CCCC(=O)NCc3ccco3)c(=O)c3ccccc32)c1", "cytotoxicity": "60.2% (active)"}
{"smiles": "N#CC1=C(N)Oc2c(ccc3cccnc23)C1c1cccnc1", "note": "(stereo not drawn)", "cytotoxicity": "62.4% (active)"}
{"smiles": "Cc1ccc(S(=O)(=O)C2(C(=O)N3CCN(C4CCCCC4)CC3)CC2)cc1", "cytotoxicity": "6.1%"}
{"smiles": "CCCC(c1nnnn1C1CCCCC1)N1CCN(c2ncccn2)CC1", "note": "(stereo not drawn)", "cytotoxicity": "-4%"}
{"smiles": "COC(=O)c1ccc(Cl)c(NS(=O)(=O)c2ccc3c(c2)OCCO3)c1", "cytotoxicity": "55.7% (active)"}
{"smiles": "CCOC(=O)CSc1nc(N)c(C#N)c(-c2ccc(OC)cc2)c1C#N", "cytotoxicity": "-6.1%"}
{"smiles": "Oc1ccc(-c2nc3cnccn3c2Nc2ccc3c(c2)OCCO3)cc1", "cytotoxicity": "3.8%"}
{"smiles": "COc1ccc(-n2c(Cc3cccn3C)nnc2SCC(=O)NC2CCCC2)cc1", "cytotoxicity": "-16%"}
{"smiles": "CCCCCn1c(=NC(C)=O)c(C#N)cc2c(=O)n3ccccc3nc21", "cytotoxicity": "8.8%"}
{"smiles": "CCN1CCN(c2c(Cl)cccc2NC(=O)c2ccc(Br)o2)CC1", "cytotoxicity": "1.5%"}
{"smiles": "CC(C)N1CC(C(=O)Nc2nc3ccccc3s2)CC1=O", "note": "(stereo not drawn)", "cytotoxicity": "-0.4%"}
{"smiles": "O=C(O)CC1C(=O)NCCN1C/C=C/c1ccccc1", "note": "(stereo not drawn)", "cytotoxicity": "-5.3%"}
{"smiles": "COc1ccc(C2C3=C(N=C4SCC(=O)N42)c2ccccc2CC3)cc1OC", "note": "(stereo not drawn)", "cytotoxicity": "19.3%"}
{"smiles": "CCOC(=O)c1c(CN2CCCCC2)n(C)c2cc(Br)c(OC)cc12", "cytotoxicity": "8.3%"}
{"smiles": "C#CCSC1=C(C#N)C(c2cccs2)C(C(=O)OCC)=C(C)N1", "note": "(stereo not drawn)", "cytotoxicity": "53% (active)"}
{"smiles": "COc1ccc2nc(NCCO)[nH]c2c1", "cytotoxicity": "-13.5%"}
{"smiles": "Cc1ccc2c(c1)[nH]c1c(N3CCN(Cc4ccc5c(c4)OCO5)CC3)ncnc12", "cytotoxicity": "-17.1%"}
{"smiles": "Cc1cc(C)nc(Nc2n[nH]c(-c3ccccc3Br)n2)n1", "cytotoxicity": "-1.8%"}
{"smiles": "COc1cccc(C2=NOC(C(=O)NCc3ccc(F)cc3)C2)c1", "note": "(stereo not drawn)", "cytotoxicity": "60.3% (active)"}
{"smiles": "O=C(c1cnc2n(c1=O)CCS2)N1CCN(c2ccc(Cl)c(Cl)c2)CC1", "cytotoxicity": "-3.5%"}
{"smiles": "Cc1c(Cl)cccc1NC(=O)CC(C(=O)O)C1CCCO1", "note": "(stereo not drawn)", "cytotoxicity": "7.8%"}
{"smiles": "CCOC(=O)CSc1nc(C)cc(=O)[nH]1", "cytotoxicity": "1.4%"}
{"smiles": "COc1ccc(-n2nnnc2-c2cccnc2)cc1", "cytotoxicity": "-6.7%"}
{"smiles": "COc1cc(OC)cc(-c2nnc(Nc3nc4c(F)cccc4s3)o2)c1", "cytotoxicity": "8.8%"}
{"smiles": "Cc1cccc2cc(COC(=O)c3cccnc3)c(=O)[nH]c12", "cytotoxicity": "8.9%"}
{"smiles": "CCSc1nc2c(c(=O)[nH]c(=O)n2C)n1CC(O)COc1ccccc1C", "note": "(stereo not drawn)", "cytotoxicity": "-1.3%"}
{"smiles": "O=C1NC(c2cccs2)Nc2sc3c(c21)CCCC3", "note": "(stereo not drawn)", "cytotoxicity": "0.6%"}
{"smiles": "COC(=O)CN1CCN(C(=O)c2ccc(F)cc2)c2ccccc2C1", "cytotoxicity": "-14.6%"}
{"smiles": "CN(C)CCN(Cc1ccccc1)c1ccnc(N(C)C)c1C#N", "cytotoxicity": "-24.4%"}
{"smiles": "O=C(O)CCc1ccc(-c2cccs2)n1NC(=O)c1ccc(Cl)cc1", "cytotoxicity": "0.6%"}
{"smiles": "O=C(c1cc(-c2ccco2)on1)N1CCN(c2ccccc2)CC1", "cytotoxicity": "13.6%"}
